From PubChem BioAssay
Coupling enz = qHTS Assay for Inhibitors of Fructose-1,6-bisphosphate Aldolase from Giardia Lamblia: Coupling assay counterscreen; activity change, negative = inhibition, % at 58.2 µM, hits read low; actives 0.67% (n = 290,000); AID 2472, 2010; coupling enzyme system counterscreen, AmpLite Red fluorescence; in the data active = activity change below about -30%
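First, compound is pin-transferred into glyceraldehyde-3-phosphate coupling-enzyme reagent at 57.5 uM final and held 10 min at RT. Next, substrate, coupling system and AmpLite Red are added. After 20 min RT, fluorescence (525/598 nm) is read.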
JMJD2E inh = qHTS Assay for Inhibitors of Human Jumonji Domain Containing 2E (JMJD2E). Potency, µM (doses to about 57.1 µM), actives largely listed as inhibitors. JMJD2E catalytic domain, FDH-coupled NADH fluorescence (FDH is formaldehyde dehydrogenase). actives 1.6% (n = 230,000); active = well fitted inhibition curve with a large enough effect, not every such curve was filed as active; inconclusive = small, poorly fitted or top-dose-only effect, or another doubt; inactive = no such curve, though single readings can be large or run the other way; note: nearly all actives have a fitted effect of over 50% in size
Sfp inh = qHTS Assay for Inhibitors of Bacillus subtilis Sfp phosphopantetheinyl transferase (PPTase) | Biochemical Sfp PPTase activity, qHTS | AID 1490, 2009 | actives 3.5% (n = 310,000) | Potency, µM, hits mostly inhibitors | 4'-phosphopantetheinyl transferase ffp (Bacillus subtilis), Q9F4F7;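 note: the enzyme is Sfp with the accession as filed and its product quenches rhodamine fluorescence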
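After 15 min at room temperature with compound, 15 nM Sfp received 5 uM rhodamine-CoA plus 12.5 uM BHQ-2-ybbR (50 mM Hepes pH 7.6, 10 mM MgCl2). Rate came from the fluorescence difference over 30 min, ex 525/em 598 nm.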
ALDH1A1 inh = qHTS Assay for Inhibitors of Aldehyde Dehydrogenase 1 (ALDH1A1). Potency, µM (doses to about 75.3 µM), actives largely listed as inhibitors. Aldehyde dehydrogenase 1A1 (Homo sapiens), P00352. actives 7.3% (n = 220,000). Purified ALDH1A1, NADH fluorescence, propionaldehyde substrate; active = well fitted inhibition curve with a large enough effect, not every such curve was filed as active; inconclusive = small, poorly fitted or top-dose-only effect, or another doubt; inactive = no such curve, though single readings can be large or run the other way
Target sequence (P00352 whole entry, looked up): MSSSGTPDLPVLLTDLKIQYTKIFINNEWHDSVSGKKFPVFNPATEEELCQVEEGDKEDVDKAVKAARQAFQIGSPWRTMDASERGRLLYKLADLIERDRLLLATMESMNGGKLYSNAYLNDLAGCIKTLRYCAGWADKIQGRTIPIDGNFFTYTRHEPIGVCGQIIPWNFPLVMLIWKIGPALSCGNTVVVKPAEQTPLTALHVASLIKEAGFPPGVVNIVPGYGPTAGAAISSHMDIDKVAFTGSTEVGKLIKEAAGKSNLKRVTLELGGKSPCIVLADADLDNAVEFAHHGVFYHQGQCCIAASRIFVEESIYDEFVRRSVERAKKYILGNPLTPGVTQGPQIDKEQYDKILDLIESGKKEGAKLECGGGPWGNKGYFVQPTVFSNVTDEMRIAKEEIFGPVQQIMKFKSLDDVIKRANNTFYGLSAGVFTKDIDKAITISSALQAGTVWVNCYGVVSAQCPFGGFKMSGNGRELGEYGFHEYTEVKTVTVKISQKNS
NPSR antagonist = qHTS Assay for Antagonists of the Neuropeptide S Receptor: cAMP Signal Transduction; Q6W5P4; actives 1% (n = 220,000); AID 1461, 2008; Potency, µM (titrated, usually from 38.3 µM), actives largely listed as inhibitors; CHO-NPSR cells, cAMP TR-FRET, antagonist mode; note: nearly all actives have a fitted effect of over 50% in size
GoLoco inh red = qHTS Assay for Inhibitors of RGS12 GoLoco Motif Activity (Red Fluorophore); actives 0.44% (n = 230,000); Potency, µM (top dose mostly 61.6 µM), actives largely listed as inhibitors; AID 880, 2007; Gai1:RGS12 GoLoco peptide FP, rhodamine, 10 min; Guanine nucleotide-binding protein G(i) subunit alpha-1 (Homo sapiens), P63096; active = well fitted inhibition curve with a large enough effect, not every such curve was filed as active; inactive = no such curve, though single readings can be large or run the other way; note: nearly all actives have a fitted effect of over 30% in size
Hits are given with their value; 0 = inactive; ? = inconclusive; - = no result shown; [ ] = remark or other dose. Only some compounds are listed: those with a hit (about 8.5% of all), similar ones and a draw of the others. Unless noted, calls come from the whole dose curve; as a rule, active = well fitted curve in the direction sought with a large enough effect; inconclusive = small, poorly fitted or top-dose-only effect, or another doubt; inactive = no such curve, though single readings can be large; an effect the other way counts as inactive or inconclusive.

SMILES	Coupling enz	JMJD2E inh	Sfp inh	ALDH1A1 inh	NPSR antagonist	GoLoco inh red
Cc1nc(-c2ccc(C(F)(F)F)cc2)sc1C(=O)NN	0	0	0	1.1µM	0	0
CC(=O)NC(=S)Nc1ccc(-c2nc3ccc(C)cc3s2)cc1	0	?	0	?	10µM	0
O=C(c1c(F)cccc1F)N1CCN=C1SCc1ccccc1	0	0	0	-	0	0
CC1CCN(C(=S)c2cn(Cc3ccccc3F)c3ccccc23)CC1	0	0	0	14µM	?	0
COc1ccc(C(=O)/C=C/C(=O)N(CC(=O)NC2CCCCC2)Cc2ccccc2OC)c(O)c1	0	0	3.2µM	?	?	0
O=C(c1ccccc1)N1CCN(c2nc3ccc([N+](=O)[O-])cc3s2)CC1	0	0	0	10µM	0	0
CSc1ccc(/C=N\Nc2nncn2N)cc1	0	-	79.4µM	-	-	-
O=C(CN1C(=O)S/C(=C/c2cccs2)C1=O)N1CCOCC1	0	0	0	0	0	0
O=C(NC(=S)NCc1ccccc1)c1ccccc1F	-	0	0	32µM	0	0
Cc1ccc(C(C[N+](=O)[O-])c2c(-c3ccccc3O)[nH][nH]c2=O)cc1 (stereo not drawn)	0	?	0	20µM	0	0
C/C=C(\C)C(=O)Nc1cccc(C2=NOC3(C2)C[C@@H](C(N)=O)N(C(=O)/C(C)=C/C)C3)c1 (stereo partly drawn)	0	0	0	-	0	0
O=C(/C=C/c1cccc([N+](=O)[O-])c1)NCC1CCCO1 (stereo not drawn)	0	0	0	14.1µM	0	0
Cc1cc(-c2csc(NC(=O)c3ccc(S(=O)(=O)N(C)C)cc3)n2)c(C)n1-c1ccccc1	0	28.2µM	0	?	0	0
COc1ccc(/C=N/Nc2snc(SC)c2C#N)cc1OC	-	0	?	?	?	0
O=C(/C=C/c1ccco1)N1CCCC(c2ccccc2)C1 (stereo not drawn)	0	0	?	10µM	0	0
CN(C(=O)Cc1c(C(=O)O)n(C)c2ccccc12)c1cccc(C(F)(F)F)c1	0	-	0	-	-	-
Cc1ccc(N=Nc2[nH]c3ccccc3c2O)cc1	0	0	0	?	0	12.6µM
CCN(CC)C(=O)CSc1nc(C)cc(C)c1C#N	0	0	0	?	0	0
COc1ccc(C[C@H]2CN3C(=NC[C@@H]3Cc3ccc(O)cc3)N2C[C@H](C)NC(=O)CCC2CCCCC2)cc1	0	0	0	-	0	0
O=C(N1CCN(Cc2ccccc2)CC1)C12CC3CC(CC(C3)C1)C2	0	0	0	6.3µM	0	0
O=C(NC1CCCCC1)C(=S)NCCc1ccccc1	0	0	28µM	18µM	0	0
Cc1ccc(C2C3=C(CC(C)(C)CC3=O)Nc3[nH]c(=S)[nH]c(=O)c32)cc1 (stereo not drawn)	0	?	14µM	0	0	0
COc1cc(/C=C(\C#N)C(=O)N2CCCCC2)ccc1O	0	-	0	-	-	-
COc1ccc(C(C)C)cc1S(=O)(=O)NC1CCCC1	-	-	0	-	-	-
O=C(c1ccco1)N1CCN(Cc2csc(-c3ccccc3Cl)n2)CC1	-	-	0	-	-	-
SMILES	Coupling enz	JMJD2E inh	Sfp inh	ALDH1A1 inh	NPSR antagonist	GoLoco inh red
COc1ccccc1C(=O)N1CCN(Cc2cccnc2)CC1	0	-	63.1µM	-	-	-
CCCc1nc2sc3ccccc3c(=O)c2c(=O)n1Cc1ccco1	0	0	28µM	0	0	-
COc1cccc(/C=N/Nc2nc(C)cc(=O)[nH]2)c1OC	0	-	56µM	-	-	-
CCOC(=O)c1[nH]cnc1C(=O)Nc1ccccn1	0	0	0	0.25µM	0	-
Cc1ccc(NC(=O)C2C3C=CC4(O3)C2C(=O)N(CCCN2CCCC(C)C2)C4C(=O)NC2CCCCC2)cc1 (stereo not drawn)	0	-	0	-	-	-
COC(=O)c1c(NC(=O)c2cccc([N+](=O)[O-])c2)sc(C(N)=O)c1C	0	0	44.7µM	7.94µM	0	0
O=C(Nc1ccc2ccccc2c1)C(=O)C1C(=O)Nc2ccccc21 (stereo not drawn)	0	8.9µM	0	0	0	0
COCCCN=C1NN=C(c2cc(C)n(Cc3ccccc3Cl)c2C)CS1	0	?	?	25µM	0	0
COc1cccc(N2CCN(C(=O)CCNS(=O)(=O)c3ccc4c(c3)c(=O)n(C)c(=O)n4C)CC2)c1	0	0	0	0	0	0
O=C(OCc1c(Cl)cccc1Cl)c1ccncc1	0	0	0	0	0	0
O=S1(=O)N=C(N(Cc2cccs2)c2ccc(O)cc2)c2ccccc21	0	0	0	?	0	0
CC(C)c1nc(N2CCN(C(=O)c3ccco3)CC2)c(C#N)c2c1COC(C)(C)C2	0	-	0	-	-	-
c1ccc(-c2nc3c([nH]2)CCc2nonc2-3)cc1	0	?	0	4.5µM	0	0
CC(C(Sc1ccccc1N)c1ccccc1)[N+](=O)[O-] (stereo not drawn)	0	11.2µM	3.98µM	-	?	0
COc1ccc(N(C(=O)c2ccco2)C(C(=O)NC2CCCC2)c2ccc(N(C)C)cc2)cc1 (stereo not drawn)	0	0	0	2.5µM	0	0
O=C(CC1(O)C(=O)N(CCc2ccccc2)c2ccccc21)c1ccco1 (stereo not drawn)	0	0	0	?	0	0
COC(=O)C(C(=O)OC)C(Cc1cc(F)cc(F)c1F)NC=O (stereo not drawn)	0	0	0	0	-	0
Cc1cc(O)c(C(C)C)cc1N=Nc1ccccc1C(=O)O	0	0	0	-	?	0
O=C(NCc1cccnc1)C1CC(c2ccc(Cl)c(Cl)c2)=NO1 (stereo not drawn)	0	-	0	-	-	-
Cc1cccc(C)c1Nc1oc(-c2ccccc2)nc1-c1ccccc1F	0	0	0	?	-	0
CCCSCCCNC(=O)Cn1c(=O)c2cccn2c2ccccc21	0	-	0	-	-	-
COc1ccccc1CN=Cc1[nH]c2ccc(Br)c(Cl)c2c1O	-44	0	?	0.79µM	0	0
Nc1nc2ccc(S(=O)(=O)N3CCCCC3)cc2s1	0	0	10µM	6.31µM	0	0
COc1ccccc1CNC(=O)c1nccnc1CO	0	-	0	-	-	-
